The record followed here is the supplement of paper PMC13380429.

The structures appear in SMILES notation.

In the assay the test system is Vero E6 infected with SARS-CoV-2. Kind of assay: inhibition of SARS-CoV-2 cytopathic effect; higher = more antiviral protection, active = above 15. The conditions noted are these: 10000 nM; 48 h. A general note: Damage to the host cells serves as the signal in cytopathic effect assays.
Turning to `Cc1cnc(Nc2ccc(N3CCN(C)CC3)cc2)nc1Nc1cccc(S(=O)(=O)NC(C)(C)C)c1`, the “inhibition of SARS-CoV-2 cytopathic effect” value (“inhibition” for short) was -21.1% (inactive).
The result for `c1ccc2c(-c3cnn4cc(-c5ccc(N6CCNCC6)cc5)cnc34)ccnc2c1` reads -26.3% (inactive); that for `C=C1CC[C@H](O)C/C1=C/C=C1\CCC[C@]2(C)[C@@H]([C@H](C)CCCC(C)C)CC[C@@H]12` [cholecalciferol], 0.91% (inactive).
For the compound `Nc1nccc(Oc2ccc(NC(=O)c3c[nH]cc(-c4ccc(F)cc4)c3=O)cc2F)c1Cl` [metatinib], the “inhibition” value is -2.56% (inactive).
For the compound `O=C(NCC1CCCCN1)c1cc(OCC(F)(F)F)ccc1OCC(F)(F)F` (stereo not given) [flecainide], the “inhibition” value is -3.89% (inactive).
